Data on 39 compounds can be found in PubChem BioAssay (NCATS).

Inconclusive results are not listed. Activity calls are given as the source filed them. The call rests on the fitted dose curve; in most records, active means well fitted inhibition curve with a large enough effect; inconclusive means small, poorly fitted or top-dose-only effect; inactive means no such curve, though single readings can be large or run the other way.
On the % scale 0 is the no-effect control and ±100 the full control effect; potency means the concentration at half of the fitted maximal effect.

The target of the assay is Aldehyde dehydrogenase 1A1 (Homo sapiens) (UniProt P00352). Description: qHTS for Inhibitors of the Aldehyde Dehydrogenase Family (ALDH1A1) Confirmatory screens (AID 2061316). Further: nearly all actives have a fitted effect of over 65% in size. The settings on record: ALDH inhibition qHTS; series mostly up to 47.3 µM; activity change, negative = inhibition: at the top concentration. (Quantitative high-throughput screening tests each substance at several concentrations.)
Regarding `CC(=O)SCC(CC(=O)c1ccc(C)cc1)C(=O)O` (centres undefined), the “activity change, negative = inhibition” value was -12% (inactive).
Still for that read-out and setting: the value for `CCCCNc1ccc(C(=O)OCCN(CC)CC)cc1` was -16.6% (inactive).
In the case of `N#Cc1c(-c2csc(-c3no[n+]([O-])c3C#N)c2)no[n+]1[O-]`, the Potency was 11.3 µM (active).
Regarding `CCOC(=O)c1ccc(O)c2ncc(-c3ccc(C(=N)N)cc3)cc12`, the result was inactive.
On to `N#Cc1ccccc1OC1=NS(=O)(=O)c2ccccc21`, for which the “activity change, negative = inhibition” value was -10% (inactive).
The same measure, in the same setting: to `CC(C)c1ccccc1-c1ncc(F)c(NC(C)(C)c2ccc(-c3cccnc3)cc2)n1` belongs 3.64% (inactive).
Take `CC(=O)NCCC(=O)N[C@@H](CCC(N)=O)C(=O)N[C@@H](CO)C(=O)N[C@@H](CCC(N)=O)C(=O)N[C@@H](CCC(N)=O)C(=O)N[C@H](C(=O)N[C@@H](Cc1ccccc1)C(=O)N[C@]1(C)CCCCCCC=CCCC[C@@](C)(C(=O)N[C@@H](CCC(N)=O)C(=O)N[C@@H](CC(N)=O)C(N)=O)NC(=O)[C@H](CC(C)C)NC(=O)[C@H](CC(C)C)NC(=O)[C@@H](CCCNC(=N)N)NC(=O)[C@H](Cc2c[nH]c3ccccc23)NC(=O)[C@H](CC(C)C)NC(=O)[C@H](CC(N)=O)NC1=O)[C@H](C)O`: the compound was called inactive.
In the case of `COc1ccc(C2=Nn3c(nnc3-c3cccc(OC)c3OC)SC2)cc1`, the “activity change, negative = inhibition” value is -9.68% (inactive).
In the case of `OCc1cccc(-c2noc(-c3ccccc3F)n2)c1`, the call was inactive.
Turning to `FC(F)(F)c1cccc(N2CCN(C(=S)Nc3nccc4cccnc34)CC2)c1`, the Potency was 7.98 µM (active).
`O=C(CSc1nnc(-c2cccc(S(=O)(=O)N3CCCC3)c2)n1-c1ccccc1)Nc1ccc(F)cc1`: the “activity change, negative = inhibition” value is -6.42% (inactive).
Consider `COc1ccc(C2=Nn3c(nnc3-c3cc(OC)cc(OC)c3)SC2)cc1`, for which the compound was called inactive.
On the same count and under the same terms, to `COc1ccc(C[C@H](N)C(=O)N[C@H]2[C@@H](O)[C@H](n3cnc4c(N(C)C)ncnc43)O[C@@H]2CO)cc1` belongs “inactive”.
On to `O=C(O)c1ccc2c(c1)C(=O)N([C@H](Cc1ccc(F)cc1)C(=O)O)C2=O`, for which the “activity change, negative = inhibition” value was -18.1% (inactive).
Same read-out and setting: to `Cn1ncc(-c2nnc(-c3ccccc3)n2CCCn2ccnc2)c1N` belongs -14.4% (inactive); to `O=C(O)c1ccc(O)c2ncc(N3CCCN(C4CCCC4)CC3)cc12`, -0.293% (inactive).
With `CCOc1cc(CNc2ccc(O)cc2)ccc1OCc1ccc(Cl)cc1`, the Potency was 6.34 µM (active).
For `O=C(O)c1ccc(S(=O)(=O)N[C@H](Cc2ccccc2)C(=O)O)cc1`, the “activity change, negative = inhibition” value is -11.1% (inactive).
For the compound `Cc1ccc(S(=O)(=O)NC(N)=NCCC[C@@H](NC(=O)CNC(=O)c2ccccc2)C(=O)Nc2cc(C(F)(F)F)ccc2Cl)cc1`, the “activity change, negative = inhibition” value was -12.7% (inactive).
Still for that read-out and setting: to `C[C@@](Cc1ccccc1)(C(=O)O)N1C(=O)c2ccc(C(=O)O)cc2C1=O` belongs -18.2% (inactive); to `Cc1ccccc1C[C@H](C(=O)O)N1C(=O)c2ccc(C(=O)O)cc2C1=O`, -8.27% (inactive).
`COc1cc(NS(=O)(=O)c2ccc([N+](=O)[O-])cc2)c2ncccc2c1`: the Potency is 5.65 µM (active).
Consider `CCCCN(CCCNC(=S)NCCCc1cnc[nH]1)c1ccc(Br)cn1`, for which the call was inactive.
With `Cc1ccc(-c2cc(C(=O)N3CCCCC3)c3ccccc3n2)cc1C`, the “activity change, negative = inhibition” value was -18.9% (inactive).
For the compound `S=C(NCCCc1cnc[nH]1)NCCCN(Cc1ccc(Cl)c(Cl)c1)c1ccccn1`, the compound was classed as inactive.
Regarding `Cc1cccc2c(C(=O)O)cc(Cl)nc12`, the “activity change, negative = inhibition” value is -9.23% (inactive).
On the same count and under the same terms, to `Cc1cc(N2C(=O)c3ccccc3C2=O)n[nH]1` belongs -1.02% (inactive); to `O=C(O)c1ccc(S(=O)(=O)N[C@H](Cc2ccc(C(F)(F)F)cc2)C(=O)O)cc1`, 4.8% (inactive).
Take `Cc1nnc(-c2cnn(C)c2N)n1CCCn1ccnc1`: the “activity change, negative = inhibition” value is -16.8% (inactive).
The same measure, in the same setting: to `COc1cc(F)cc(F)c1[S+](=O)([O-])N1CCN([S+](=O)([O-])c2ccc3c(c2)OCCO3)CC1` belongs -9.5% (inactive).
As to `O=C1c2ccccc2NC(c2ccc(-c3cccc([N+](=O)[O-])c3)o2)N1O` (centres undefined), the Potency was 3.18 µM (active).
Regarding `Cc1nnc(-c2ccccc2C(C)C)nc1NCc1ccc(-c2cccnc2)cc1`, the “activity change, negative = inhibition” value was -10.5% (inactive).
On to `N#Cc1ccc(-c2ccc(C3Nc4ccccc4C(=O)N3O)o2)cc1` (centres undefined), for which the Potency was 3.57 µM (active).
On the same count and under the same terms, the value for `Fc1cc(Nc2nc(-c3ccncc3)nc3ccccc23)ccc1N1CCCCC1` was 3.57 µM (active).
In the case of `Cc1cc2c(s1)c1cnn(Cc3c(Cl)ccc(C)c3F)c(=O)c1n2C`, the compound was called inactive.
As to `O=C(C1CCN(c2nc(-c3ccc(Br)cc3)cs2)CC1)N1CCNCC1`, the Potency is 25.2 µM (active).
Same read-out and setting: the value for `COc1ccc(C2Nc3ccccc3C(=O)N2CCO)cc1COc1ccc(NC(C)=O)cc1` (centres undefined) was 22.5 µM (active).
As to `CC(=O)N(C(C)=O)n1c(C)nc2sc3c(c2c1=O)CCNC3`, the “activity change, negative = inhibition” value was -10.4% (inactive).
Same read-out and setting: to `CCC(=O)C1CCCN(C(=O)CC(c2ccc3c(c2)OCO3)c2c(O)cc(OC)cc2OC)C1` (centres undefined) belongs -19% [at 86.7 µM] (inactive).
